# This is a sample that favours compounds with a hit; in the whole collection about 11% have one here.
# Pf growth 48h – inhibits P. falciparum growth in the first generation, 48 h; P. falciparum luciferase growth in erythrocytes, 48 h; Potency, µM (titrated, usually from 28.7 µM), hits mostly inhibitors; hit rate 5.9% among 310,000; AID 504832
#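 Cell-based growth assay: transgenic P. falciparum expressing firefly luciferase, cultured in red cells within RPMI 1640 containing 0.5% w/v Albumax, 24 mM bicarbonate and gentamycin. A drop in luciferase activity indicates inhibition.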
# Sm TGR block – S. mansoni TGR enzyme inhibition. purified TGR, DTNB reduction, TNB absorbance 405 nm. hit rate 3% among 360,000. Potency, µM (doses to about 114 µM), most hits filed as inhibitors. AID 485364. Q962Y6; further: nearly all actives have a fitted effect of over 60% in size
#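 TGR 20 nM + NADPH 100 uM (dispensed conc.), cpd preinc 15 min RT; start with NADPH (500 uM addition) then DTNB (15 mM addition). Kinetic TNB absorbance, 405 nm filter. Four-parameter Hill fit across titration.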
# Pf growth 96h – inhibits malaria parasite growth, 96 h | hit rate 6.9% among 320,000 | AID 504834 | P. falciparum luciferase reporter growth, 96 h | Potency, µM (series often up to 28.7 µM), usual class: inhibitors
#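 Luminescence readout: decreased luciferase signal marks inhibited growth of reporter-expressing P. falciparum in infected red cells (2% hematocrit, 0.05% parasitemia final), exposed to compound two generations (96 h, 37 C, 5% CO2).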
# NS1 function inh – influenza NS1 inhibition. Potency, µM (titrated, usually from 46.1 µM). hit rate 0.4% among 270,000. AID 2326; calls by dose curve; further: actives are rising curves; nearly all actives have a fitted effect of over 50% in size
#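 OD600 was taken as the measure of yeast growth restored by compound in an NS1-expressing S. cerevisiae strain. Cells had been washed out of glucose medium and diluted 1:100 into galactose -URA medium, pH 6.0.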
# AMA1 RON2 block – inhibitors of Plasmodium falciparum AMA1-RON2 interaction; AlphaScreen AMA1-biotinylated RON2 peptide binding; AID 720542; hit rate 0.2% among 360,000; Potency, µM (doses to about 58.2 µM), hits mostly inhibitors; further: nearly all actives have a fitted effect of over 45% in size
#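 AMA1 (3D7) with his tag at 25 nM final met compounds first, then biotinylated RON2 peptide at 25 nM; detection used donor plus acceptor beads, 10 µg/mL apiece, read by AlphaScreen after 30 min at room temperature.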
# A number is an active result; – = inactive; ? = inconclusive; · = no result shown; [ ] = remark or other dose. Unless noted, the call rests on the fitted dose curve; in most records, active means well fitted curve in the direction sought with a large enough effect; inconclusive means small, poorly fitted or top-dose-only effect, or another doubt; inactive means no such curve, though single readings can be large; an effect the other way counts as inactive or inconclusive.
SMILES,Pf growth 48h,Sm TGR block,Pf growth 96h,NS1 function inh,AMA1 RON2 block
Cc1cccc(N2CCN(C3C(=O)Nc4ccccc4-n4nnnc43)CC2)c1C (stereo not given),·,·,·,·,–
Clc1ccc(C(c2nnnn2C2CCCC2)N2CCN(Cc3ccncc3)CC2)cc1 (stereo not given),?,–,·,–,–
COc1ccc(Cl)cc1NC(=O)CN(C)C(=O)c1cc2c(s1)CCCC2,9.3µM,–,5.2µM,·,–
CCOCCn1c(CN2CCN(CCO)CC2)nc2c1c(=O)n(C)c(=O)n2C,–,–,–,–,–
COc1ccc(-c2n[nH]c3c2C(c2ccc(OC)c(OC)c2)N(c2ccccc2)C3=O)cc1 (stereo not given),·,–,0.12µM,–,–
COc1ccc(CNC(=O)C[C@H]2C(=O)N(C3CCCCC3)C[C@@H]2Cc2ccccc2)cc1,–,–,12µM,–,–
CCOc1ccc(-c2c(C(=O)N/N=C(\C)c3cccnc3)nnn2-c2nonc2N)cc1,–,–,–,?,–
COc1ccc(-n2nc3c(c2NC(=O)COc2ccccc2)CS(=O)C3)cc1 (stereo not given),–,–,–,–,–
COc1ccc(Nc2nn3c(=O)c4cc5c(cc4nc3s2)OCO5)c(OC)c1,·,–,·,·,·
O=C(Nc1ccc(S(=O)(=O)NC2=NCCCCC2)cc1)c1cccs1,·,·,·,·,–
COCCNC(=O)C1CCN(Cc2cc3ccccc3n2Cc2ccc(C)cc2)CC1,·,–,·,·,·
CCc1nnc(NC(=O)c2ccc(S(=O)(=O)N(C)c3ccccc3)cc2)o1,?,–,?,·,–
Cc1cccc(-n2c(SCC(=O)Nc3ccc(C)c(C)c3)nc3n[nH]c(C)c3c2=N)c1,·,–,·,·,·
Cc1ccc2c(CN3CC(C)CC(C)C3)cc(=O)oc2c1C (stereo not given),?,–,15µM,–,–
CC(=O)N1CCN(c2nc(C)nc3sc4c(c23)CCC(C)C4)CC1 (stereo not given),?,–,?,–,–
C#CCOCCOCCOCCNc1nc(N2CCOCC2)nc(N2CCN(C(=O)CCCCCCCCCCNC(=O)[C@H](CO)n3cc(CCCSC)nn3)CC2)n1,0.52µM,–,0.52µM,·,–
OC(C#CCN1CCCC1)(c1ccccc1)c1cccnc1 (stereo not given),?,32µM,?,–,–
O=C(Nc1cccc([N+](=O)[O-])c1)c1ccc2nsnc2c1,–,–,13.1µM,–,–
CCN1CCCc2cc(CN(CCN3CCOCC3)C(=S)Nc3ccc(OC)cc3)ccc21,–,–,5.86µM,·,–
COc1ccc(Cn2c(=O)[nH]c3cc(C(=O)N4CCN(c5ccccc5OC)CC4)ccc3c2=O)cc1,3.29µM,–,–,–,–
N/C(Cc1ccc(Cl)c(Cl)c1)=N\OC(=O)c1ccc(Br)o1,14.7µM,–,14.7µM,–,–
Cc1onc(-c2ccccc2Cl)c1C(=O)NCC(=O)O,–,–,?,–,–
COCCOc1ccc(C(F)(F)F)cc1NC(=O)Cc1ccc(S(=O)(=O)N2CCOCC2)s1,12µM,–,8.3µM,·,–
Cc1ccc(Cl)cc1N1CCN(c2cccc[n+]2C)CC1,4.1µM,–,0.74µM,–,–
COC(=O)[C@@]12CCCCN1[C@H](c1ccc(SC3CCCCC3)cc1)[C@H]1C(=O)N(C)C(=O)[C@H]12,?,?,?,·,–
SMILES,Pf growth 48h,Sm TGR block,Pf growth 96h,NS1 function inh,AMA1 RON2 block
CCOC(=O)C1=C(C)OC(=Cc2ccc(OC)cc2)C1=O,·,·,·,·,–
COc1cc(C(=O)N/N=C/c2ccc(OC(=O)c3ccccc3)c(OC)c2)ccc1O,–,–,9.3µM,–,–
CCOC(=O)c1cc(C)n(CCCN2CCOCC2)c1C,–,–,–,–,–
CCCCCCCCOc1ccc(C2CC(=O)NC2=O)cc1 (stereo not given),–,100µM,–,–,–
CCn1c(SCC(=O)N2CCCC2)nc2c(c1=O)SCC2,?,–,?,–,–
COc1ccc(-c2ncncc2-c2csc(C)n2)c(O)c1OC,–,–,·,–,–
Cn1nc(C(=O)OCC(=O)Nc2ccc(Cl)cc2Cl)c2ccccc2c1=O,–,–,–,·,–
Oc1ccc(N=C/C=C/c2cccc(Br)c2)cc1-c1nc2ccccc2s1,?,40µM,–,–,–
CC(C)CCNc1nc2c(-c3ccccc3)nnn2c2ccccc12,·,–,·,·,·
CCOc1ccccc1NC(=O)C(OC(=O)c1ccc(O)cc1)c1ccccc1 (stereo not given),11.7µM,–,?,–,–[2.32 µM]
Cc1ccc(NC(=O)C2CCCN(S(=O)(=O)c3cccc4nonc34)C2)cc1 (stereo not given),–,–,2.62µM,–,–
COc1ccc(CCNC(=O)c2c[nH]c3ccc(F)cc3c2=O)cc1OC,12µM,–,–,–,–
Cc1oc(/C=N/NS(=O)(=O)c2ccccc2)cc1Br,–,0.112µM,?,–,–
CN(C)c1ccc(NC(=O)N2CCOCC2)cc1,6.6µM,–,?,–,–
CCOC(=O)C1=C(C)NC(=O)NC1c1c(OCC(=O)N2CCCCC2)ccc2ccccc12 (stereo not given),12µM,–,–[5.75 µM],–,–
CCc1nnc(NC(=O)CSc2nc3[nH]ncc3c(=O)[nH]2)s1,–,–,–,·,–
COc1cc(OC)cc(C(=O)Nc2ccc(S(=O)(=O)Nc3cnc4ccccc4n3)cc2)c1,·,·,·,·,–
COc1ccc(N2CC(NC(=O)c3cc4ccccc4o3)CC2=O)cc1OC (stereo not given),·,–,·,·,·
CCCC(=O)N/C(N)=N/c1nc(C)c2ccccc2n1,?,–,1.9µM,–,–
CC(C)(C)c1ccc(C(=O)NCC(=O)OCCN2C(=O)c3ccccc3C2=O)cc1,–,–,–,·,–
COc1ccc(CN2CCN(C(=O)Cn3nc(C(=O)O)c4ccccc4c3=O)CC2)cc1F,–,–,–,–,–
CC1CCN(C(=O)Cn2c(-c3cccs3)cc3cc(Cl)ccc32)CC1,·,–,·,·,·
O=C(NCc1ccccc1)C(c1ccc(-c2ccccc2)cc1)n1c(=O)c(-c2cc3ccccc3[nH]2)nc2ccccc21 (stereo not given),·,·,·,·,–
COc1cccc(CN2CCC(CO)(CC3CCCCO3)CC2)c1 (stereo not given),–,–,9.3µM,–,–
CN1CCSc2ccc(C(=O)Nc3cc(F)ccc3F)cc21,–,–,–,–,–
SMILES,Pf growth 48h,Sm TGR block,Pf growth 96h,NS1 function inh,AMA1 RON2 block
CN1C(=S)SC2CS(=O)(=O)CC21C (stereo not given),–,–,–,–,–
COC(=O)CCC(=O)OC1(C)C(=O)C=C2C=C(C3CC3)N(C3CCCC3)C=C2C1=O (stereo not given),?,–,7.38µM,–,–
Cc1ccc(C2Oc3ccccc3C3=C2C(c2cccs2)n2ncnc2N3)cc1 (stereo not given),12µM,–,?,–,–
O=S(=O)(c1ccccc1)N1CCN(c2ncnc3scc(-c4ccccc4)c23)CC1,?,–,–,–,–
Cc1ccc(NC(=O)CSc2ccc(-c3ccco3)nn2)c(C)c1,–,28µM,–,·,–
CCOC(=O)c1cc(-c2ccccc2)n(CC(=O)NCc2ccccc2OC)c1C,·,–,·,·,·
OCCN(Cc1cccnc1)Cc1ccccn1,·,·,·,·,14µM

# Bioassay records as filed in PubChem.
